Measurements as given in PubChem BioAssay AID1345085 (National Center for Advancing Translational Sciences (NCATS), 2018).
Inconclusive results are not listed. Where a call stands in place of a potency, no number is given. Calls of active or inactive are those of the source. Calls follow the shape of the dose curve; as a rule, active = well fitted cell-killing curve with a large enough effect; inconclusive = small, poorly fitted or top-dose-only effect, or effect the other way; inactive = no such curve, though single readings can be large or run the other way.
Also: nearly all actives have a fitted effect of over 55% in size.
Potency is read from the fitted curve at half-maximal effect.

The molecules below were run on C33A (assay: Confirmatory qHTS for gynecologic anti-cancer compounds from libraries of approved drugs and bioactive compounds). Conditions: gynecologic cancer cell panel viability, ATPlite luminescence, 48 h; series mostly up to 57.6 µM.
Summary of the method: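 Seeding 1,000 cells per well preceded overnight (16 h) attachment, after which 48 h drug treatment across 57.5 uM–0.977 nM (11 points) was applied. Remaining cellular ATP, detected by ATPlite luminescence, defined IC50.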
With `NC1(c2ccc(-c3nc4ccn5c(=O)[nH]nc5c4cc3-c3ccccc3)cc2)CCC1` the Potency was “inactive”. `COc1cc2c(Oc3ccc(-c4cnc(Nc5ccc(F)cc5)n(C)c4=O)cc3F)ccnc2cc1OCCCN1CCOCC1` was tested, and the Potency was “inactive”. With `Cc1cc(Nc2nc(N[C@@H](C)c3ccc(F)cc3)c(C#N)cc2F)n[nH]1` the Potency was “inactive”. `Cc1ccc(C(=O)Nc2ccc(Oc3cc4cnn(C)c4cc3-c3cn[nH]c3)c(F)c2)c(=O)n1-c1ccc(F)cc1` was tested, and the Potency was “inactive”. With `NC(=O)c1cnc(-c2ccc(C3(N)CCC3)cc2)c(-c2ccccc2)c1` the Potency was 19.3 µM (active). `CCCCc1oc2ccccc2c1C(=O)c1cc(I)c(OCCN(CC)CC)c(I)c1` was tested, and the Potency was 70.8 µM (active). `O=C(CCCCCCC(=O)Nc1ccccc1)NO` was tested, and the Potency was 3.43 µM (active). In the case of `Cc1cnc(Nc2ccc(F)cc2Cl)nc1-c1c[nH]c(C(=O)NC(CO)c2cccc(Cl)c2)c1` (stereo not given), the Potency is reported as “inactive”. In the case of `CC(C)[C@@H](CS(=O)(=O)C(C)C)N1C(=O)[C@@](C)(CC(=O)O)C[C@H](c2cccc(Cl)c2)[C@H]1c1ccc(Cl)cc1`, the Potency is reported as “inactive”. With `CC(C)C[C@H](NC(=O)[C@H](CCc1ccccc1)NC(=O)CN1CCOCC1)C(=O)N[C@@H](Cc1ccccc1)C(=O)N[C@@H](CC(C)C)C(=O)[C@@]1(C)CO1` the Potency was 6.11 µM (active). In the case of `CCN1CCN(Cc2ccc(-c3cc4c(NC(C)c5ccccc5)ncnc4[nH]3)cc2)CC1` (stereo not given), the Potency is reported as 27.3 µM (active). With `Cc1cc(SCc2sc(-c3ccc(C(F)(F)F)cc3)nc2C)ccc1OCC(=O)O` the Potency was “inactive”. In the case of `Cn1cnc2c(F)c(Nc3ccc(Br)cc3F)c(C(=O)NOCCO)cc21`, the Potency is reported as “inactive”. With `NS(=O)(=O)c1ccc(Nc2nc(OCC3CCCCC3)c3[nH]cnc3n2)cc1` the Potency was “inactive”. With `COc1ccccc1N1CCN(CC(O)COc2cccc3ccccc23)CC1` (stereo not given) the Potency was “inactive”. In the case of `CC(C)(C(=O)NCC(F)(F)C(F)(F)F)C(=O)NC1C(=O)Nc2ccccc2-c2ccccc21` (stereo not given), the Potency is reported as “inactive”. With `Nc1ccccc1NC(=O)c1ccc(CNC(=O)OCc2cccnc2)cc1` the Potency was 5.44 µM (active). In the case of `COc1ccc2c(c1)c(CC(=O)O)c(C)n2C(=O)c1ccc(Cl)cc1`, the Potency is reported as “inactive”. With `CN1C(=O)C(Cc2c[nH]c3ccccc23)NC1=S` (stereo not given) the Potency was “inactive”. In the case of `Cc1c(NC(=O)OCC2COCCN2)cn2ncnc(Nc3ccc4c(cnn4Cc4cccc(F)c4)c3)c12` (stereo not given), the Potency is reported as 24.3 µM (active).
